In PubChem BioAssay (EPA / NIEHS):
Where a structure was tested more than once in an assay, its records may differ in their call. Active and inactive are the calls of the source. How the source made its calls: active means hit-call score of the fitted dose curve at least 0.9, where 1 is the maximum; inactive means score below 0.9.

How the values were obtained:
[1] = read-out: Monokine induced gamma interferon (MIG), CXCL9 (gene 4283); assay: BSK_KF3CT_MIG: BioMAP Diversity Plus: KF3CT Assay for Monokine induced gamma interferon (MIG) Biomarker Activity (AID 2284248); settings: primary human keratinocytes with fibroblasts
Method in brief: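 ELISA read-out of MIG after 24 h chemical exposure of human skin primary co-culture (keratinocytes, foreskin fibroblasts). Gain of signal relative to DMSO negative control was analysed.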

[2] = read-out: Plasminogen activator inhibitor-1 (PAI1), SERPINE1 (gene 5054); assay: BSK_KF3CT_PAI1: BioMAP Diversity Plus: KF3CT Assay for Plasminogen activator inhibitor-1 (PAI1) Biomarker Activity (AID 2284252); settings: primary human keratinocytes with fibroblasts
Method in brief: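 Signal is PAI-1 detected by ELISA in a human skin-derived keratinocyte/fibroblast co-culture, 24 h after dosing; DMSO served as negative control and baseline.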

[3] = read-out: Interleukin-8 (IL8), CXCL8 (gene 3576); assay: BSK_KF3CT_IL8: BioMAP Diversity Plus: KF3CT Assay for Interleukin-8 (IL8) Biomarker Activity (AID 2284254); settings: primary human keratinocytes with fibroblasts
Method in brief: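 IL-8 read-out: ELISA, 24 h post-dose, human skin primary co-culture (keratinocytes + foreskin fibroblasts). DMSO = baseline; positive-direction fit.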

[4] = BSK_BT_Bcell_Proliferation: Viability Assessment in the BioMAP Diversity Plus: BT Assay for B cell Proliferation (AID 2284227); settings: primary human B cells with PBMC
Method in brief: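 Read-out is absorbance at 560 nm from sulforhodamine B staining of total protein, reflecting relative cell numbers in a human B cell and PBMC co-culture after 72 h of chemical exposure. Values were referenced to DMSO.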

[5] = read-out: Interleukin 6 (IL6), IL6 (gene 3569); assay: BSK_BT_xIL6: BioMAP Diversity Plus: BT Assay for Interleukin 6 (IL6) Biomarker Activity (AID 2284228); settings: primary human B cells with PBMC
Method in brief: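 Readout: secreted IL-6 via Luminex xMAP multiplex, 24 h post-dosing. System: primary human B cells co-cultured with PBMC. Signal change scored relative to DMSO vehicle, positive fitting direction.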

[6] = read-out: Interleukin 17A (IL17A), IL17A (gene 3605); assay: BSK_BT_xIL17A: BioMAP Diversity Plus: BT Assay for Interleukin 17A (IL17A) Biomarker Activity (AID 2284229); settings: primary human B cells with PBMC
Method in brief: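 Luminex xMAP readout of secreted IL-17A; human B cell + PBMC co-culture; 24 h post-dose; positive-direction fit vs DMSO negative control.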

[7] = read-out: Vascular cell adhesion molecule 1 (VCAM1), VCAM1 (gene 7412); assay: BSK_MyoF_VCAM1: BioMAP Diversity Plus: MyoF Assay for Vascular cell adhesion molecule 1 (VCAM1) Biomarker Activity (AID 2284231); settings: primary human lung fibroblasts
Method in brief: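 MyoF system, lung fibroblasts; 24 h post-dose; VCAM-1 by ELISA; gain-of-signal fit vs DMSO baseline.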

[8] = read-out: Collagen I, COL1A1 (gene 1277); assay: BSK_MyoF_CollagenI: BioMAP Diversity Plus: MyoF Assay for Collagen I Biomarker Activity (AID 2284238); settings: primary human lung fibroblasts
Method in brief: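 ELISA readout of Collagen I after 24 h chemical treatment of primary human lung fibroblast cultures; gain of signal scored relative to DMSO vehicle baseline.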

[9] = read-out: Collagen III, COL3A1 (gene 1281); assay: BSK_MyoF_CollagenIII: BioMAP Diversity Plus: MyoF Assay for Collagen III Biomarker Activity (AID 2284239); settings: primary human lung fibroblasts
Method in brief: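 Lung fibroblast culture; 24 h compound exposure; collagen III by ELISA; gain-of-signal fit vs DMSO baseline.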

[10] = read-out: Interleukin 17F (IL17F), IL17F (gene 112744); assay: BSK_BT_xIL17F: BioMAP Diversity Plus: BT Assay for Interleukin 17F (IL17F) Biomarker Activity (AID 2284243); settings: primary human B cells with PBMC
Method in brief: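 Secreted IL-17F, read on LumineX xMAP beads, was taken as the endpoint. Cultures combined human B cells and peripheral blood mononuclear cells, sampled 24 hours after dosing, with DMSO serving as negative control.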

[11] = read-out: Actin alpha 1 (ACTA1), ACTA1 (gene 58); assay: BSK_MyoF_ACTA1: BioMAP Diversity Plus: MyoF Assay for Actin alpha 1 (ACTA1) Biomarker Activity (AID 2284244); settings: primary human lung fibroblasts
Method in brief: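 Measured by ELISA: alpha-smooth muscle actin in human primary lung fibroblasts 24 h after dosing, with DMSO as baseline and upward signal change as the fitted direction.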

[12] = read-out: Interleukin 2 (IL2), IL2 (gene 3558); assay: BSK_BT_xIL2: BioMAP Diversity Plus: BT Assay for Interleukin 2 (IL2) Biomarker Activity (AID 2284245); settings: primary human B cells with PBMC
Method in brief: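 Secreted interleukin-2 from human B cell/PBMC co-cultures, measured 24 h post-dosing by Luminex multiplex immunoassay. Upward-direction curve fitting against DMSO baseline.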

[13] = read-out: Basic fibroblast growth factor (bFGF), FGF2 (gene 2247); assay: BSK_MyoF_bFGF: BioMAP Diversity Plus: MyoF Assay for Basic fibroblast growth factor (bFGF) Biomarker Activity (AID 2284246); settings: primary human lung fibroblasts
Method in brief: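 In this multiplexed cell system, lung fibroblasts (human primary) receive test chemical for 24 h before ELISA detection of bFGF; DMSO defines baseline and the analysis direction is positive.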

[14] = read-out: Collagen IV, COL4A1 (gene 1282); assay: BSK_MyoF_CollagenIV: BioMAP Diversity Plus: MyoF Assay for Collagen IV Biomarker Activity (AID 2284247); settings: primary human lung fibroblasts
Method in brief: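 Activity is scored as a signal increase over DMSO in an ELISA for Collagen IV, measured on human lung fibroblasts at 24 h after chemical treatment. Cytotoxicity is checked in parallel cultures by sulforhodamine B total-protein staining.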

[15] = read-out: Plasminogen activator inhibitor-1 (PAI1), SERPINE1 (gene 5054); assay: BSK_MyoF_PAI1: BioMAP Diversity Plus: MyoF Assay for Plasminogen activator inhibitor-1 (PAI1) Biomarker Activity (AID 2284256); settings: primary human lung fibroblasts
Method in brief: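 MyoF lung fibroblasts, human primary; compound 24 h; PAI-1 ELISA; positive-direction fit vs DMSO baseline; parallel SRB total-protein staining for cytotoxicity.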

[16] = read-out: Interleukin-8 (IL8), CXCL8 (gene 3576); assay: BSK_MyoF_IL8: BioMAP Diversity Plus: MyoF Assay for Interleukin-8 (IL8) Biomarker Activity (AID 2284261); settings: primary human lung fibroblasts
Method in brief: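 Lung fibroblasts (human primary) → chemical exposure → 24 h → IL-8 measured by ELISA. Signal increase scored versus DMSO control.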

Decorin, DCN (gene 1634) = assay: BSK_MyoF_Decorin: BioMAP Diversity Plus: MyoF Assay for Decorin Biomarker Activity (AID 2284265); settings: primary human lung fibroblasts
Method in brief: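 ELISA readout of decorin, 24 h post-dosing; primary human lung fibroblast (MyoF) culture; gain-of-signal fit vs DMSO baseline.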

Measured: AC50

Nc1cc([N+](=O)[O-])ccc1O
inactive: [1] | [2] | [3]

CC(=O)/C=C/C1=C(C)CCCC1(C)C
not listed: [1] | [2] | [3]
inactive: all other assays above

C=CCOC(=O)CCC1CCCCC1
inactive: [1] | [2] | [3]

O=C(O)c1cn(C2CC2)c2cc(N3CCNCC3)c(F)cc2c1=O
not listed: [1] | [2] | [3]
inactive: all other assays above

CCC(=O)OCc1ccccc1
inactive: [1] | [2] | [3]

CC1COc2ccccc2N1C(=O)C(Cl)Cl (stereo not drawn)
active: [4] 14.1 µM | [7] 20 µM | [8] 14.4 µM | [9] 29.6 µM | [11] 20 µM | [14] 2.33 µM | [15] 5.3 µM | [16] 16.1 µM
inactive: [5] | [6] | [10] | [12] | [13] | Decorin, DCN (gene 1634)

Cc1cc(C2(c3cc(C)c(O)cc3C)OS(=O)(=O)c3ccccc32)c(C)cc1O
inactive: [1] | [2] | [3]

CC(=O)O[C@]1(C(C)=O)CC[C@H]2[C@@H]3C[C@H](C)C4=CC(=O)CC[C@]4(C)[C@H]3CC[C@@]21C
active: [10] 10 µM
not listed: [1] | [2] | [3]
inactive: all other assays above

CC[Si](OC(C)=O)(OC(C)=O)OC(C)=O
inactive: [1] | [2] | [3]

CC(C)c1ccc(C(C)C)cc1
not listed: [1] | [2] | [3]
inactive: all other assays above

CC(=O)[C@H]1CC[C@H]2[C@@H]3CC=C4C[C@@H](O)CC[C@]4(C)[C@H]3CC[C@]12C
active: [2] 3.88 µM
inactive: [1] | [2] | [3]

CC(=O)OCCC(C)CC(C)(C)C (stereo not drawn)
inactive: [1] | [2] | [3]

Cc1ccc2n[nH]nc2c1
not listed: [1] | [2] | [3]
inactive: all other assays above

CCCCCCCCCC=O
active: [14] 7.8 µM | [15] 0.016 µM
not listed: [1] | [2] | [3]
inactive: all other assays above

OC[C@H]1O[C@H](O[C@]2(CCl)O[C@H](CCl)[C@@H](O)[C@@H]2O)[C@H](O)[C@@H](O)[C@H]1Cl
inactive: [1] | [2] | [3]

CC(=O)Nc1ccccc1O
active: [9] 0.016 µM
not listed: [1] | [2] | [3]
inactive: all other assays above

COc1cc(C=O)ccc1OC(=O)C(C)C
inactive: [1] | [2] | [3]

C[C@H]1C[C@@H]2[C@H]([C@@H](O)C[C@@]3(C)[C@H]2CC[C@]3(O)C(=O)CO)[C@@]2(C)C=CC(=O)C=C12
inactive: [1] | [2] | [3]
